Test results: PubChem BioAssay AID1159580 (chemical genetic matrix, 2015)
Where “and” joins values, the source holds several entries; their conditions need not be identical. Equal entries are not always repeated. Among all 5,500 compounds or so, about 2,000 (36%) were called active. Not shown: some 18% with an inconclusive outcome. Rule as the data show it: active = normalized growth mostly below about 0.91 (no sharp cut-off); inconclusive = no clear call, values can overlap the other calls; inactive = mostly above about 0.92. The list shows a part of the results.

Experiment: chemical genetic growth profiling, strain panel (AID 1159580);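 also: tested at 20 µM; growth read once vehicle control cultures reached saturation at 30 °C; 1 = growth at the plate median or of vehicle wells; lower values mean less growth of the strain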
Conditions: S. cerevisiae deletion strains, growth OD

Measured: normalized growth

Cc1c(N(C)CS(=O)(=O)O)c(=O)n(-c2ccccc2)n1C
inactive: locus YAL021C, strain ccr4, hits give low values 1.01 | locus YAL026C, strain drs2, hits give low values 1.01 | locus YAL030W, strain snc1, hits give low values 1.01 | locus YBL061C, strain skt5, hits give low values 1.01 | locus YBR009C, strain hhf1, hits give low values 1 | locus YBR021W, strain FUR4, hits give low values 0.991 | locus YBR023C, strain chs3, hits give low values 1.01 | locus YBR171W, strain sec66, hits give low values 1.02 | locus YBR229C, strain ROT2, hits give low values 0.989 | locus YBR231C, strain swc5, hits give low values 1.02 | locus YBR279W, strain paf1, hits give low values 1.04 | locus YCL011C, strain gbp2, hits give low values 1.01 | locus YCL016C, strain dcc1, hits give low values 1.01 | locus YCL029C, strain bik1, hits give low values 0.992 | locus YCL061C, strain MRC1, hits give low values 1.01 | locus YCL069W, strain vba3, hits give low values 1.01 | locus YCR088W, strain abp1, hits give low values 1.01 | locus YDL005C, strain med2, hits give low values 1.01 | locus YDL035C, strain GPR1, hits give low values 1 | locus YDL040C, strain nat1, hits give low values 1.01 | locus YDL074C, strain BRE1, hits give low values 1.06 | locus YDL101C, strain DUN1, hits give low values 1 | locus YDL134C, strain PPH21, hits give low values 0.979 | locus YDL185W, strain tfp1, hits give low values 0.992 | locus YDL192W, strain arf1, hits give low values 0.982 | locus YDR001C, strain nth1, hits give low values 1.01 | locus YDR069C, strain doa4, hits give low values 1.01 | locus YDR101C, strain arx1, hits give low values 1.03 | locus YDR137W, strain rgp1, hits give low values 1.01 | locus YDR159W, strain sac3, hits give low values 1 | locus YDR162C, strain NBP2, hits give low values 0.987 | locus YDR195W, strain ref2 1.01 | locus YDR297W, strain sur2, hits give low values 1.01 | locus YDR318W, strain mcm21, hits give low values 0.976 | locus YDR334W, strain swr1, hits give low values 1.01 | locus YDR335W, strain msn5, hits give low values 1.01 | locus YDR388W, hits give low values 0.982 | locus YDR392W, strain spt3, hits give low values 1.01 | locus YDR502C, strain sam2, hits give low values 1 | locus YEL003W, strain gim4, hits give low values 1.01 | locus YEL037C, strain rad23, hits give low values 1.01 | locus YEL061C, strain CIN8 (second series), hits give low values 1.02 | locus YEL061C, strain CIN8, hits give low values 0.999 | locus YER015W, strain faa2, hits give low values 1.01 | locus YER016W, strain bim1, hits give low values 1.01 | locus YER110C, hits give low values 0.994 | locus YER111C, strain swi4, hits give low values 1.01 | locus YER155C, strain BEM2 (second series), hits give low values 1.02 | locus YER155C, strain BEM2, hits give low values 0.992 | locus YER167W, strain BCK2, hits give low values 0.979 | locus YFR010W, strain ubp6, hits give low values 1.02 | locus YGL078C, strain dbp3, hits give low values 0.985 | locus YGL086W, strain mad1, hits give low values 0.995 | locus YGL167C, strain pmr1, hits give low values 1.01 | locus YGL173C, strain kem1, hits give low values 1.02 | locus YGL227W, strain vid30, hits give low values 1.01 | locus YGL240W, strain doc1, hits give low values 1.03 | locus YGL248W, strain PDE1, hits give low values 0.991 | locus YGL253W, strain hxk2, hits give low values 1.01 | locus YGR135W, strain pre9, hits give low values 0.96 | locus YGR252W, strain gcn5, hits give low values 0.968 | locus YHR013C, strain ard1, hits give low values 0.999 | locus YHR027C, strain rpn1, hits give low values 1.01 | locus YHR030C, strain SLT2, hits give low values 0.984 and 1 | locus YHR079C, strain IRE1 (second series), hits give low values 0.986 | locus YHR079C, strain IRE1, hits give low values 0.98 | locus YHR094C, strain hxt1, hits give low values 0.985 | locus YHR129C, strain ARP1, hits give low values 0.988 | locus YHR142W, strain chs7, hits give low values 1.02 | locus YHR200W, strain rpn10, hits give low values 0.981 | locus YIL066C, strain RNR3, hits give low values 0.998 | locus YIL073C, strain SPO22, hits give low values 0.997 | locus YIL125W, strain kgd1, hits give low values 0.993 | locus YIR030C, strain dcg1, hits give low values 0.982 | locus YJL092W, strain hpr5, hits give low values 1.01 | locus YJL095W, strain BCK1 (second series), hits give low values 1.02 | locus YJL095W, strain BCK1, hits give low values 1 and 0.996 | locus YJL115W, strain asf1, hits give low values 1 | locus YJL129C, strain trk1, hits give low values 1.01 | locus YJL134W, strain LCB3, hits give low values 0.986 | locus YJL154C, strain vps35, hits give low values 1.01 | locus YJL164C, strain tpk1, hits give low values 1.01 | locus YJL166W, strain qcr8, hits give low values 1.02 | locus YJL168C, strain set2, hits give low values 0.989 | locus YJL187C, strain SWE1 (second series), hits give low values 0.997 | locus YJL187C, strain SWE1, hits give low values 1.01 | locus YJR043C, strain POL32, hits give low values 1 | locus YJR066W, strain TOR1, hits give low values 0.946
